In the library only some 9.2% were active in any assay of this set; here they are far more common.
SMN2 splice up: SMN2 splice variant enhancement; HEK293 SMN2-luciferase splicing reporter, luminescence, 30-36 h; Potency, µM (highest dose often 46.1 µM), for the others: top-dose activity change, positive = activation, usual class: activators; actives 2.8% (n = 210,000); AID 1458; further: % of control where 0% means no effect; nearly all actives have a fitted effect of over 55% in size
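HEK293 cells carry an SMN2 […]–luciferase reporter in which exon 7 inclusion puts luciferase in frame. Cells were plated 10-12 h before compound addition, then incubated 30-36 h at 37C. ONE-Glo luminescence was read; sodium butyrate at 4.5 mM final served as control.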
ELG1 genotox: induces genotoxicity in HEK293T cells with luciferase-tagged ELG1 | HEK293T ELG1-luciferase reporter, luminescence, 16 h | Potency, µM (series often up to 46 µM), for inactives: at the highest dose activity change, positive = activation, usual class: activators | actives 1.3% (n = 330,000); further: % of control where 0% means no effect; nearly all actives have a fitted effect of over 60% in size
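Screening used a luciferase reporter fused to human ELG1 in HEK293T cells. Luminescence was read on a CCD plate imager after 16 hr exposure and 30 min ONE-Glo incubation.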
Rab9 prom act: activates the Rab9 promoter | Huh7 Rab9 promoter-luciferase reporter, luminescence, 24 h | Potency, µM (titrated, usually from 9.22 µM), without a hit: top-dose activation, negative = inhibition, most hits filed as activators | actives 2.8% (n = 320,000) | AID 485297; further: % of control where 0% means no effect; nearly all actives have a fitted effect of over 60% in size
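Promoter activation is measured as luciferase luminescence in Huh7 cells stably transfected with a Rab9 promoter–luciferase construct, following 24 h compound exposure at 37 °C and 10 min reagent incubation at ambient temperature.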
NPC1 promoter act: activates the NPC1 promoter; Huh7 NPC1 promoter luciferase reporter, 24 h; Potency, µM (doses to about 9.22 µM), without a hit: top-dose activation, hits mostly activators; actives 2.4% (n = 320,000); further: % of control where 0% means no effect; nearly all actives have a fitted effect of over 60% in size
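Huh7 cells stably carrying NPC1 promoter–luciferase, plated in Opti-MEM with 10% FBS for 2 h, were exposed to compound in DMSO for 24 h at 37 °C; luciferase reagent was added for 10 min and luminescence read.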
ELG1 DNA repair: inhibitors of ELG1-dependent DNA repair in HEK293T cells; HEK293T ELG1-luciferase reporter, luminescence, 16 h; DNA damage induced by 5-fluorouridine; Potency, µM (highest dose often 46.1 µM), for inactives: at the top dose activity change, negative = inhibition, most hits filed as inhibitors; actives 2.3% (n = 330,000); AID 504467; further: on the % scale 0 is the no-effect control and ±100 the full control effect; nearly all actives have a fitted effect of over 55% in size
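HEK293T cells expressing luciferase-tagged ELG1 (2,000/well) received 5-Fluorouridine plus compound or DMSO for 16 hr at 37 °C. Luciferase was read by ONE-Glo luminescence after 30 min at room temperature.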
FLuc modulator: inhibits or activates purified firefly luciferase, miR-21 counter-screen. purified FLuc, Km substrates, luminescence inhibition. Potency, µM (titrated, usually from 57.5 µM), without a hit: at the top dose activity change, negative = inhibition, hits mostly inhibitors. actives 6.9% (n = 360,000). AID 588342;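 further: plate controls were vehicle for no effect and reference inhibitor for full effect; nearly all actives have a fitted effect of over 55% in size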
Target sequence (P08659 whole entry, looked up): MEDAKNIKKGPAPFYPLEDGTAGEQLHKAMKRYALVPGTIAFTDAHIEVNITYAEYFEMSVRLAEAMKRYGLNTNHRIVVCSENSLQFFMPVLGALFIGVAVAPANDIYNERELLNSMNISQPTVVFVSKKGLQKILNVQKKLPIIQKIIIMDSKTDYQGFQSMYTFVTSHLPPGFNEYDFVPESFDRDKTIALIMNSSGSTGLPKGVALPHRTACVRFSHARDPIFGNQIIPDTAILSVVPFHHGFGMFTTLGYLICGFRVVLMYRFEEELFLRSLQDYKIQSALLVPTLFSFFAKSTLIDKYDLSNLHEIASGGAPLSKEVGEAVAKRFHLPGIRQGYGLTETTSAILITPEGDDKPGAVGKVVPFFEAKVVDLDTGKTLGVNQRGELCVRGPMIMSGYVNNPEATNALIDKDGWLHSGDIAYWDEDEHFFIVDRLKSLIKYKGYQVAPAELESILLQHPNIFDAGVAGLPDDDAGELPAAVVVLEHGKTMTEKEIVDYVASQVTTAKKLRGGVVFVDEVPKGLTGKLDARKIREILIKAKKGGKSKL
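Purified P. pyralis luciferase (10nM final) with 10uM D-luciferin and 10uM ATP (Km levels) in 50mM Tris acetate pH 7.5, 10mM Mg acetate, 0.01% Tween-20, 0.05% BSA; qHTS 6-point titration, ~60 µM downward; luminescence read.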
* hit, by the source's call. The call rests on the fitted dose curve; in most records, active means well fitted curve in the direction sought with a large enough effect; inconclusive means small, poorly fitted or top-dose-only effect, or another doubt; inactive means no such curve, though single readings can be large; an effect the other way counts as inactive or inconclusive. Potency means the concentration at half of the fitted maximal effect.

For O=C(N/N=C/c1ccccn1)c1cc(-c2ccc3ccccc3c2)n[nH]1 the results were SMN2 splice up 4%, ELG1 genotox -4%, Rab9 prom act -4%, NPC1 promoter act -2%, ELG1 DNA repair inconclusive and FLuc modulator 7.6µM*.
For Cc1ccc(-n2ncc3c(NCCCN4CCOCC4)ncnc32)cc1Cl the results were FLuc modulator 9.5µM*.
`COc1cc(C(=O)Nc2ccc(C)c(S(=O)(=O)N(C)C)c2)ccc1OCC(=O)N1CCOCC1` gave ELG1 genotox 3%, Rab9 prom act 29%, NPC1 promoter act 13%, ELG1 DNA repair inconclusive and FLuc modulator 3µM*.
Screening ClC(Cl)(Cl)c1nc(N/N=C/c2ccncc2)c2ccccc2n1 returned SMN2 splice up 2%, ELG1 genotox -7%, Rab9 prom act 1%, NPC1 promoter act -3%, ELG1 DNA repair 12% and FLuc modulator -1%.
Cc1ccc(C(=O)/C=C/NNC(=O)c2ccccc2O)cc1 was read as ELG1 genotox -5%, Rab9 prom act 7%, NPC1 promoter act 10%, ELG1 DNA repair 13% and FLuc modulator 27µM*.
For CCc1ccccc1N1CN(Cc2cccnc2)CNC1=S the results were ELG1 genotox -2%, Rab9 prom act -4%, NPC1 promoter act 3%, ELG1 DNA repair 0% and FLuc modulator 1%.
`Cc1cc(C(=O)NNC(=S)NCC(C)C)no1` gave SMN2 splice up -11%, ELG1 genotox -4%, Rab9 prom act 1%, NPC1 promoter act 1%, ELG1 DNA repair -1% and FLuc modulator 0%.
`O=C(NCCc1ccccn1)c1cc2ccccc2o1` gave ELG1 genotox inconclusive, Rab9 prom act inconclusive, NPC1 promoter act 3.5µM*, ELG1 DNA repair inconclusive and FLuc modulator inconclusive.
CCc1ccc2[nH]c(=O)c(C3C(C#N)=C(N)Oc4c3ccc3cccnc43)cc2c1 (stereo not given) was read as SMN2 splice up -13%, ELG1 genotox 2%, Rab9 prom act 3%, NPC1 promoter act -4%, ELG1 DNA repair 12µM* and FLuc modulator 4%.
`C=CCOc1ccccc1CNc1cccc(F)c1` gave SMN2 splice up -6%, ELG1 genotox 3%, Rab9 prom act -1%, NPC1 promoter act 0%, ELG1 DNA repair 14% and FLuc modulator 2%.
Screening Cc1noc(/C=C/c2nn(C)cc2Cl)c1[N+](=O)[O-] returned ELG1 genotox -25%, Rab9 prom act 1%, NPC1 promoter act -4%, ELG1 DNA repair inconclusive and FLuc modulator inconclusive.
For Cc1ccc(-c2csc(NC(=O)CN3CCOCC3)n2)cc1C the results were ELG1 genotox 1%, Rab9 prom act 5%, NPC1 promoter act 2%, ELG1 DNA repair 2% and FLuc modulator inconclusive.
For C/C(=N\NC(=O)c1cc(C)nc2ccccc12)c1cccs1 the results were ELG1 genotox -2%, Rab9 prom act -9%, NPC1 promoter act 0%, ELG1 DNA repair -16% and FLuc modulator 0%.
COc1cccc(-n2ccnc2SCC(=O)Nc2nc3ccc(C)cc3s2)c1 was read as FLuc modulator -1%.
Cc1ccccc1NC(=O)CON=C(N)c1ccccc1 was read as ELG1 genotox 0%, Rab9 prom act -3%, NPC1 promoter act 0%, ELG1 DNA repair 24% and FLuc modulator 0%.
Screening CC(=O)c1ccc2c3c(cccc13)C(=O)N(CCc1ccccc1)C2=O returned ELG1 genotox -4%, Rab9 prom act 4µM*, NPC1 promoter act 4µM*, ELG1 DNA repair inconclusive and FLuc modulator 11µM*.
For CCC(CC)NC(=O)C1CCN(c2ccc(S(=O)(=O)N3CCOCC3)cc2[N+](=O)[O-])CC1 the results were ELG1 genotox 2%, Rab9 prom act -6%, NPC1 promoter act -5%, ELG1 DNA repair 0% and FLuc modulator 6%.
COC(=O)c1nc(NC(=O)C(C)(C)C)n[nH]1 was read as SMN2 splice up 2%, ELG1 genotox 5%, Rab9 prom act -4%, NPC1 promoter act -2%, ELG1 DNA repair inconclusive and FLuc modulator 24µM*.
For O=C(c1cc(C(F)(F)F)cc(C(F)(F)F)c1)N1CCC[C@@]2(CCN(Cc3ccncc3)C2)C1 the results were SMN2 splice up -3%.
Screening CNc1nc(N2CCc3ccccc32)ncc1F returned SMN2 splice up inconclusive, ELG1 genotox inconclusive, Rab9 prom act 2.2µM*, NPC1 promoter act 2.5µM*, ELG1 DNA repair inconclusive and FLuc modulator 5.4µM*.
COc1ccc(CN(C)C(=O)COC(=O)c2c(C)nn(-c3ccc(F)cc3)c2Cl)cc1 was read as ELG1 genotox -5%, Rab9 prom act -7%, NPC1 promoter act -7%, ELG1 DNA repair 13µM* and FLuc modulator 1%.
For CCc1ccc(NC(=O)Cc2csc(COc3cccc(C)c3)n2)cc1 the results were FLuc modulator -4%.
For S=C(Nc1ccc2c(c1)OCO2)N1CCN(Cc2ccco2)CC1 the results were ELG1 genotox 15%, Rab9 prom act inconclusive, NPC1 promoter act inconclusive, ELG1 DNA repair inconclusive and FLuc modulator 1.3µM*.
O=C(O)c1cccc(-c2ccc(/C=c3/sc4nc5ccccc5n4c3=O)o2)c1 was read as ELG1 genotox 6%, Rab9 prom act 28%, NPC1 promoter act 25%, ELG1 DNA repair inconclusive and FLuc modulator 9.5µM*.
Screening CCOC(=O)c1c(NC2OC(=O)c3c2ccc(OC)c3OC)sc(C(=O)OC(C)(C)C)c1C (stereo not given) returned ELG1 genotox inconclusive, Rab9 prom act 22%, NPC1 promoter act 26%, ELG1 DNA repair inconclusive and FLuc modulator 17µM*.
Nc1cc(=O)[nH]c2nnc(SCC(=O)Nc3cccc4ccccc34)n12 was read as ELG1 genotox -2%, Rab9 prom act 1%, NPC1 promoter act 3%, ELG1 DNA repair 0% and FLuc modulator 7%.
`Cc1cc(Nc2ccc(Br)cc2)n2nc(-c3ccccc3C)nc2n1` gave SMN2 splice up -5% and FLuc modulator inconclusive.
